Test results published in PubChem BioAssay AID1159580 (chemical genetic matrix, 2015).
“And” between values parts separate entries of the source, which are not always exact repeats. Identical values can stand only once. Screen size: about 5,500 compounds; about 2,000 (36%) were called active. Not shown: some 18% with an inconclusive outcome. No stated cut-off is given here; in the data, active means normalized growth mostly below about 0.91 (no sharp cut-off); inconclusive means no clear call, values can overlap the other calls; inactive means mostly above about 0.92. This is one part of the list.

Test: chemical genetic growth profiling, strain panel (AID 1159580);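 further: tested at 20 µM; growth read once vehicle control cultures reached saturation at 30 °C; 1 = growth at the plate median or of vehicle wells; lower values mean less growth of the strain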
Conditions: S. cerevisiae deletion strains, growth OD
[1] = locus YHR030C, strain SLT2, hits give low values
[2] = locus YHR079C, strain IRE1, hits give low values
[3] = locus YJL095W, strain BCK1, hits give low values
[4] = locus YJR066W, strain TOR1, hits give low values
[5] = locus YLR113W, strain HOG1, hits give low values
[6] = locus YNL183C, strain NPR1, hits give low values
[7] = locus YOR231W, strain MKK1, hits give low values
[8] = locus YPL256C, strain CLN2, hits give low values

Measured: normalized growth

COc1cc(O)c(C(C)=O)c(O)c1
inactive: [1] 1.05 | [2] 1.03 | [3] 0.989 | [4] 0.979 | [5] 0.935 | [6] 0.925 | [7] 1.04 | [8] 0.992

COc1cc(O)c(C(C)=O)c(OC)c1
inactive: locus YAL013W, strain DEP1, hits give low values 1.02 | locus YAL021C, strain ccr4, hits give low values 1.01 | locus YAL026C, strain drs2, hits give low values 0.968 | locus YAL030W, strain snc1, hits give low values 1 | locus YBL061C, strain skt5, hits give low values 0.992 | locus YBR009C, strain hhf1, hits give low values 0.957 | locus YBR021W, strain FUR4, hits give low values 1.02 | locus YBR023C, strain chs3, hits give low values 0.995 | locus YBR171W, strain sec66, hits give low values 0.993 | locus YBR229C, strain ROT2, hits give low values 1.01 | locus YBR231C, strain swc5, hits give low values 0.994 | locus YBR279W, strain paf1, hits give low values 1 | locus YCL011C, strain gbp2, hits give low values 0.99 | locus YCL016C, strain dcc1, hits give low values 1.01 | locus YCL029C, strain bik1, hits give low values 1.01 | locus YCL061C, strain MRC1, hits give low values 0.965 | locus YCL069W, strain vba3, hits give low values 1 | locus YCR088W, strain abp1, hits give low values 0.993 | locus YDL005C, strain med2, hits give low values 1.03 | locus YDL035C, strain GPR1, hits give low values 1.04 | locus YDL040C, strain nat1, hits give low values 0.999 | locus YDL074C, strain BRE1, hits give low values 1.04 | locus YDL101C, strain DUN1, hits give low values 1.01 | locus YDL134C, strain PPH21, hits give low values 0.999 | locus YDL185W, strain tfp1, hits give low values 0.992 | locus YDL192W, strain arf1, hits give low values 1.01 | locus YDR001C, strain nth1, hits give low values 0.996 | locus YDR069C, strain doa4, hits give low values 1.03 | locus YDR101C, strain arx1, hits give low values 1 | locus YDR137W, strain rgp1, hits give low values 1.03 | locus YDR150W, strain NUM1, hits give low values 0.982 | locus YDR159W, strain sac3, hits give low values 0.936 | locus YDR162C, strain NBP2, hits give low values 1.05 | locus YDR297W, strain sur2, hits give low values 1.01 | locus YDR318W, strain mcm21, hits give low values 1 | locus YDR334W, strain swr1, hits give low values 1 | locus YDR335W, strain msn5, hits give low values 1.01 | locus YDR388W, hits give low values 1 | locus YDR392W, strain spt3, hits give low values 0.842 | locus YDR502C, strain sam2, hits give low values 0.983 | locus YEL003W, strain gim4, hits give low values 0.984 | locus YEL037C, strain rad23, hits give low values 0.998 | locus YEL061C, strain CIN8 (second series), hits give low values 1 | locus YEL061C, strain CIN8, hits give low values 1.01 | locus YER015W, strain faa2, hits give low values 1.01 | locus YER016W, strain bim1, hits give low values 1 | locus YER110C, hits give low values 0.982 | locus YER111C, strain swi4, hits give low values 1 | locus YER155C, strain BEM2, hits give low values 1.01 | locus YER167W, strain BCK2, hits give low values 1.01 | locus YFR010W, strain ubp6, hits give low values 0.999 | locus YGL078C, strain dbp3, hits give low values 0.991 | locus YGL086W, strain mad1, hits give low values 0.988 | locus YGL167C, strain pmr1, hits give low values 1.01 | locus YGL173C, strain kem1, hits give low values 0.988 | locus YGL227W, strain vid30, hits give low values 0.997 | locus YGL240W, strain doc1, hits give low values 0.916 | locus YGL248W, strain PDE1, hits give low values 0.996 | locus YGL253W, strain hxk2, hits give low values 0.984 | locus YGR078C, strain PAC10, hits give low values 0.989 | locus YGR135W, strain pre9, hits give low values 0.957 | locus YGR252W, strain gcn5, hits give low values 0.921 | locus YHR013C, strain ard1, hits give low values 1.01 | locus YHR027C, strain rpn1, hits give low values 1.01 | [1] 1.01 and 0.966 | locus YHR079C, strain IRE1 (second series), hits give low values 1 | [2] 0.965 | locus YHR094C, strain hxt1, hits give low values 0.993 | locus YHR129C, strain ARP1, hits give low values 1.02 | locus YHR142W, strain chs7, hits give low values 0.929 | locus YHR200W, strain rpn10, hits give low values 0.98 | locus YIL066C, strain RNR3, hits give low values 1.02 | locus YIL073C, strain SPO22, hits give low values 0.967 | locus YIL125W, strain kgd1, hits give low values 1 | locus YIR030C, strain dcg1, hits give low values 0.997 | locus YJL092W, strain hpr5, hits give low values 0.992 | locus YJL095W, strain BCK1 (second series), hits give low values 0.996 | [3] 1.02 and 0.967 | locus YJL115W, strain asf1, hits give low values 1.01 | locus YJL129C, strain trk1, hits give low values 0.995 | locus YJL134W, strain LCB3, hits give low values 1 | locus YJL154C, strain vps35, hits give low values 1.01 | locus YJL164C, strain tpk1, hits give low values 0.976 | locus YJL166W, strain qcr8, hits give low values 0.978 | locus YJL168C, strain set2, hits give low values 0.993 | locus YJL187C, strain SWE1 (second series), hits give low values 1.01 | locus YJL187C, strain SWE1, hits give low values 1 | [4] 0.89 | locus YKL009W, strain mrt4, hits give low values 1.02 | locus YKL068W, hits give low values 0.99 | locus YKL085W, strain MDH1 (second series), hits give low values 1.01 | locus YKL085W, strain MDH1, hits give low values 1.01 | locus YKL160W, strain elf1, hits give low values 0.986 | locus YKL190W, strain CNB1, hits give low values 1.01 | locus YKR001C, strain vps1, hits give low values 0.998 | locus YKR026C, strain gcn3, hits give low values 0.994 | locus YKR091W, strain srl3, hits give low values 0.998 | locus YLL001W, strain dnm1, hits give low values 0.992 | locus YLL026W, hits give low values 0.992 | locus YLL041C, strain sdh2, hits give low values 0.998 | locus YLR027C, strain aat2, hits give low values 0.987 | locus YLR039C, strain RIC1, hits give low values 1.1 | locus YLR058C, strain SHM2, hits give low values 1.02 | locus YLR102C, strain apc9, hits give low values 0.992 | [5] 0.955 | locus YLR221C, strain rsa3, hits give low values 0.971 | locus YLR258W, strain gsy2, hits give low values 0.982 | locus YLR262C, strain YPT6 (second series), hits give low values 1.01 | locus YLR262C, strain YPT6, hits give low values 1.15 | locus YLR268W, strain sec22, hits give low values 1.01 | locus YLR320W, strain mms22, hits give low values 0.972 | locus YLR330W, strain CHS5, hits give low values 1.01 | locus YLR342W, strain FKS1, hits give low values 1.01 | locus YLR357W, strain rsc2, hits give low values 1.01 | locus YLR370C, strain arc18, hits give low values 1 | locus YLR371W, strain rom2, hits give low values 0.975 | locus YLR384C, strain iki3, hits give low values 1.01 | locus YLR418C, strain cdc73, hits give low values 0.998 | locus YML016C, strain PPZ1, hits give low values 1 | locus YML032C, strain rad52, hits give low values 1.01 | locus YML120C, strain ndi1, hits give low values 0.99 | locus YML124C, strain tub3, hits give low values 0.988 | locus YMR058W, strain fet3, hits give low values 0.972 | locus YMR078C, strain ctf18, hits give low values 0.98 | locus YMR125W, strain sto1, hits give low values 1.06 | locus YMR129W, hits give low values 1.01 | locus YMR205C, strain PFK2, hits give low values 1 | locus YMR223W, strain ubp8, hits give low values 0.989 | locus YMR231W, strain pep5, hits give low values 1.02 | locus YMR307W, strain GAS1, hits give low values 1.02 | locus YNL067W, strain RPL9B, hits give low values 1 | locus YNL071W, strain lat1, hits give low values 0.985 | locus YNL128W, strain TEP1, hits give low values 1.03 | locus YNL153C, strain GIM3, hits give low values 1.02 | [6] 0.918 | locus YNL209W, strain ssb2, hits give low values 1 | locus YNL233W, strain BNI4, hits give low values 1.03 | locus YNL248C, strain rpa49, hits give low values 0.969 | locus YNL250W, strain rad50, hits give low values 0.99 | locus YNL271C, strain bni1, hits give low values 0.985 | locus YNL298W, strain CLA4, hits give low values 1 | locus YNL307C, strain MCK1, hits give low values 0.978 | locus YNL322C, strain KRE1 (second series), hits give low values 1.01 | locus YNR049C, strain mso1, hits give low values 1.01 | locus YNR052C, strain pop2, hits give low values 0.988 | locus YOL006C, strain TOP1, hits give low values 1.06 | locus YOL012C, strain htz1 0.925 | locus YOL147C, strain pex11, hits give low values 1 | locus YOR001W, strain rrp6, hits give low values 0.959 | locus YOR061W, strain CKA2, hits give low values 1.03 | locus YOR069W, strain VPS5, hits give low values 1 | locus YOR070C, strain gyp1, hits give low values 0.998 | locus YOR080W, strain dia2, hits give low values 1.01 | locus YOR083W, strain WHI5, hits give low values 0.965 | locus YOR106W, strain vam3, hits give low values 0.972 | locus YOR136W, strain idh2, hits give low values 1 | locus YOR144C, strain elg1, hits give low values 0.999 | locus YOR184W, strain ser1, hits give low values 1.03 | [7] 0.956 | locus YOR265W, strain rbl2, hits give low values 0.989 | locus YOR270C, strain vph1, hits give low values 0.915 | locus YOR290C, strain snf2, hits give low values 0.95 | locus YOR316C, strain cot1, hits give low values 0.995 | locus YPL051W, strain arl3, hits give low values 0.966 | locus YPL078C, strain atp4, hits give low values 0.954 | locus YPL106C, strain sse1, hits give low values 0.982 | locus YPL240C, strain hsp82, hits give low values 1 | [8] 0.978 | locus YPR119W, strain clb2, hits give low values 0.988 | locus YPR141C, strain kar3, hits give low values 0.993 | locus YPR163C, strain tif3, hits give low values 0.986 | locus YPR167C, strain met16, hits give low values 0.991 | strain wtn01, hits give low values 0.991
active: locus YDR195W, strain ref2 1.16 [resistant] | locus YER155C, strain BEM2 (second series), hits give low values 0.8
